Measurements reported in PubChem BioAssay AID1159580 (chemical genetic matrix, 2015).
Hit rate of the full screen: of about 5,500 compounds, about 2,000 (36%) were called active. Roughly 18% stayed inconclusive and do not appear here. Cut-off read from the data, not from the text of the source: active = normalized growth mostly below about 0.91 (no sharp cut-off); inconclusive = no clear call, values can overlap the other calls; inactive = mostly above about 0.92. This is one part of the list.

Experiment: chemical genetic growth profiling, strain panel (AID 1159580);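 note: tested at 20 µM; growth read once vehicle control cultures reached saturation at 30 °C; 1 = growth at the plate median or of vehicle wells; lower values mean less growth of the strain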
Conditions: S. cerevisiae deletion strains, growth OD
[1] = locus YAL040C, strain CLN3, stronger effect = lower value
[2] = locus YCL061C, strain MRC1 (second series), stronger effect = lower value
[3] = locus YDR363W, strain ESC2, stronger effect = lower value
[4] = locus YER002W, strain NOP16, stronger effect = lower value
[5] = locus YMR263W, strain SAP30, stronger effect = lower value
[6] = locus YNL175C, strain NOP13, stronger effect = lower value
[7] = locus YNL197C, strain WHI3, stronger effect = lower value
[8] = locus YNL224C, strain SQS1, stronger effect = lower value
[9] = locus YOR083W, strain WHI5 (second series), stronger effect = lower value
[10] = locus YPL055C, strain LGE1, stronger effect = lower value
[11] = locus YPL241C, strain CIN2, stronger effect = lower value

Measured: normalized growth

S=C=Nc1cccc(C2(N3CCCCC3)CCCCC2)c1
inactive: locus YAL013W, strain DEP1, stronger effect = lower value 0.993 | [1] 0.998 | [2] 0.998 | [3] 0.993 | [4] 1.01 | locus YJR075W, strain HOC1, stronger effect = lower value 0.984 | [5] 1 | locus YMR307W, strain GAS1, stronger effect = lower value 1 | locus YNL153C, strain GIM3, stronger effect = lower value 0.968 | [6] 0.994 | [7] 1.08 | [8] 1.04 | [9] 1 | [10] 0.939 | [11] 1

CC1(C)CCC(NC(=O)[C@@H](N)CCC(=O)O)CC1
inactive: [1] 1.02 | [2] 0.999 | [3] 1.02 | [4] 0.995 | locus YGR078C, strain PAC10, stronger effect = lower value 1.02 | [5] 0.999 | [6] 1.01 | [7] 0.998 | [8] 0.999 | locus YNL322C, strain KRE1, stronger effect = lower value 1.01 | [9] 1 | [10] 1.02 | [11] 0.996
